Values joined by “and” are separate entries in the source; they are usually repeats but may differ in a detail not shown here. Equal entries are not always repeated.
How the values were obtained:
Format in all cases: functional
[1] = target: Solute carrier family 2, facilitated glucose transporter member 1 (Homo sapiens) (UniProt P11166); assay: ST_JUDE_LEISH: Cytotoxicity at 2uM final concentration against transgenic Leishmania Mexicana promastigotes LmGLUT1 that are glucose transport deficient and complemented with the human glucose transporter GLUT1. Activity is measured by DNA content using SYBR green in vitro
[2] = target: Hexose transporter 1 (Plasmodium falciparum) (UniProt O97467); assay: ST_JUDE_LEISH: Cytotoxicity at 2uM final concentration against transgenic Leishmania Mexicana promastigotes LmPfHT that are glucose transport deficient and complemented with the Plasmodium falciparum hexose transporter. Activity is measured by DNA content using SYBR green in vitro
[3] = target: Glucose transporter (Leishmania mexicana) (UniProt O61059); assay: ST_JUDE_LEISH: Cytotoxicity at 2uM final concentration against transgenic Leishmania Mexicana promastigotes LmGT2 that are glucose transport deficient and complemented with the L. Mexicana glucose transporter 2. Activity is measured by DNA content using SYBR green in vitro

Solute carrier family 2, facilitated glucose transporter member 1 (Homo sapiens), sequence (P11166 whole entry): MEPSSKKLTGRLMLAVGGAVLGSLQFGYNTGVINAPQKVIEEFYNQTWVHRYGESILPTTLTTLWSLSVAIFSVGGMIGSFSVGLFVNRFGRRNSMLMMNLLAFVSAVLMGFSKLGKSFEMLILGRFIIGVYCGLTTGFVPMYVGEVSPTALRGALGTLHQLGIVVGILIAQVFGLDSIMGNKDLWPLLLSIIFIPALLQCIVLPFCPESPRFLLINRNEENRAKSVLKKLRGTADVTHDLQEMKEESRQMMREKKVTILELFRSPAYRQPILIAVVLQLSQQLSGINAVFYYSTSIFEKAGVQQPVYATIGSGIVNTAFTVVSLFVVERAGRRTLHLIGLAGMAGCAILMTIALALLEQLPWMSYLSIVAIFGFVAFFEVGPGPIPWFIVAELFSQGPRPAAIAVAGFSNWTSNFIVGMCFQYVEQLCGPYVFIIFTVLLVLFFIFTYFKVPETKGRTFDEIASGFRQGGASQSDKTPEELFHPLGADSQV

SMILES	inhibition [1]	inhibition [2]	inhibition [3]
COc1cc(Cc2cnc(N)nc2N)ccc1OCC(=O)Nc1ccc(C)cc1	8.4%	9.26%	8.92%
Cc1cc(OCC2CCCN(c3ncc(C(=O)NC4CC4)cc3Cl)C2)ccc1F (stereo unspecified)	0.51%	1.78%	0.81%
O=C(/C=C/c1ccccc1O)NCCCCCN1CCC(c2c[nH]c3ccccc23)CC1	3.82%	2.03%	1.37%
O=C(NCCN1CCCC1)c1cc(-c2ccc(Cl)c(O)c2)c(-c2ccncc2)o1	2.96%	4.79%	0.49%
c1cc(CN2CCN(c3ccncc3)CC2)cc(-c2ccc(-c3nc4ccccc4[nH]3)cc2)c1	8.29%	5.17%	2.65%
O=C(C=Cc1ccc(Cl)c(Cl)c1)NCCCCCN1CCC(CCNC(=O)c2cccc3ccccc23)CC1	4.11%	2.98%	2.03%
CCN(CCCN1CCCCC1)c1cc(C)nc(Nc2ccc(C)c(Br)c2)n1	4.08%	6.82%	7.62%
O=C(NC1CCN(Cc2ccccc2)CC1)c1cc(-c2ccncc2)nc2ccc(Cl)cc12	4.96%	3.26%	0.14%
Oc1ccccc1CNC1CCCCC1NCc1ccccc1O (stereo unspecified)	7.77%	9.96%	4.48%
Cc1ccc(C2CC(=O)CC(c3ccccn3)C2[N+](=O)[O-])cc1 (stereo unspecified)	-0.44%	0.92%	-0.46%
COc1ccc(-c2nc3c4ccccc4c4ccc(I)cc4c3[nH]2)cc1	5.22%	2.48%	2.32%
Cc1c(CC(=O)N(C)C2CCN(CCCCCNC(=O)/C=C/c3ccc(Cl)c(Cl)c3)CC2)sc2ccc(Cl)cc12	7.99%	0.91%	5.9%
Cc1cc(C(=O)Nc2nc(-c3ccccn3)nc3ccsc23)no1	75.8%	75.1%	68.5%
COc1cc(C)c(C(O)CNC(C)CCc2ccccc2)cc1C (stereo unspecified)	2.16%	2.83%	-0.47%
CCN(CC)Cc1cc(Nc2c3ccc(Cl)cc3nc3cccc(OC)c23)ccc1O	7.41%	11.1%	5%
CN(C)Cc1cccc(-c2ccc(NC(=O)c3ccc4c(=O)n(C5CCCCC5)cnc4c3)cc2)c1	76%	80.4%	79.8%
COc1ccc(NC(=O)N2CCCN(CCCCCNC(=O)/C=C/c3ccc(C(F)(F)F)cc3)CC2)cc1Cl	-0.26%	-1.14%	2.8%
COC(=O)c1cccc(CNCc2ccc(-c3ccc(-c4nc5cccc(C)c5[nH]4)cc3)cc2)c1	6.68%	1.95%	1.08%
c1ccc(CN2CCN(CCCCNc3c4ccccc4nc4ccccc34)CC2)cc1	31.7%	37.9%	19.4%
Oc1cc(Nc2ccnc3cc(-c4cccc(CN5CCCCC5)c4)ccc23)c(F)cc1Cl	3.41%	2.51%	2.54%
CN1CCC(C(=O)Nc2ccc(-c3ccc(-c4nc5ccccc5[nH]4)s3)cc2)CC1	0.79%	-2.31%	0.49%
Oc1ccc(CCNc2nc(NCc3ccc4cc(Cl)ccc4c3)nc(N3CCNCC3)n2)cc1	-0.16%	1.41%	0.67%
Cc1nccn1CCNC(=O)CN1CCC2(CCC1=O)CC(=O)c1ccccc1O2 (stereo unspecified)	8.32%	7.32%	7.28%
Cc1cccc(C)c1C1CCN(C2CCC(NC(=O)/C=C/c3ccccc3)CC2)CC1 (stereo unspecified)	5.77%	5.67%	5.46%

SMILES	inhibition [1]	inhibition [2]	inhibition [3]
Cc1[nH]c(C)c(-c2ccc(Oc3ccc(OC(F)(F)F)cc3)cc2)c(=O)c1Br	-1.24% and 1.98%	-1.18% and 1.4%	-2.31% and 2.01%
CCOc1ccc(C(=O)N2CCOC(CCN3CCC4(CCc5ccccc54)CC3)(c3ccc(Cl)c(Cl)c3)C2)cc1 (stereo unspecified)	5.41%	5.56%	5.12%
O=C(C=Cc1cccs1)Nc1ccc(-c2nc3ccccc3[nH]2)cc1	1.65%	0.72%	3.04%
CC(C)(C)OC(=O)c1c(NC(=O)/C=C/c2ccc(O)c(O)c2)sc2c1CCCC2	-1.88%	-1.04%	-0.95%
Nc1nc(N)c2cc(C#Cc3ccc(-c4ccccc4)cc3)ccc2n1	4.53%	10.9%	2.06%
NC(=O)C1CCN(Cc2ccc(-c3ccc(-c4nc5cc(F)ccc5[nH]4)cc3)cc2)CC1	12.7%	12.7%	10.8%
COc1cccc(OC)c1-c1ccccc1NC(=O)N1CCCc2cc(C)ccc21	2.46%	2.69%	2.07%
COc1ccc(-c2cccc(NC(=O)c3cccc(C#N)c3)c2)cc1CN1CCCN(C)CC1	1.45%	1.13%	5.93%
Cc1ccccc1C1CCN(C2CCC(NC(=O)c3ccc(-c4ccccc4)s3)CC2)CC1 (stereo unspecified)	1.32%	0.48%	0.02%
O=C1c2ccccc2-n2c1nc1ccccc1c2=O	-2.52%	-2.55%	-3.28%
CC(C)CCNC(=O)C1Cc2c([nH]c3cc(Br)ccc23)C2(CCN(CCc3ccccc3)CC2)N1 (stereo unspecified)	3.44%	2.47%	-3.76%
Cc1cc2c(cc1C(F)(F)F)N(C(=O)Nc1ccc(OCCN(C)C)c(C(F)(F)F)c1)CC2	2.99%	2.92%	0.83%
Cc1cc(C)c(S(=O)(=O)N2CCCCC(c3cccc(C(F)(F)F)c3)=N2)c(C)c1	1.84%	1.41%	1.47%
O=C(Nc1cccc(N2CCC(NCCCc3ccncc3)CC2)c1)c1cccc(C(F)(F)F)c1	3.33%	5.68%	4.83%
CNc1ccc(CNCc2cccc(-c3ccc(-c4nc5cccc(C)c5[nH]4)cc3)c2)cc1	7.63%	5.63%	0.87%
O=C(N[C@H]1CCN(Cc2ccc(OCCN3CCNCC3)c(Br)c2)C1)c1ccc(Cl)c(Cl)c1	0.35%	0.16%	1.51%
COc1ccccc1C1CC(c2ccccc2)=NN1C(=O)c1ccco1 (stereo unspecified)	-0.28%	-0.6%	-4.34%
CN(C)c1ccc(CN2CCC(CNC(=O)c3cc(-c4cccc(F)c4)cs3)C2)cc1 (stereo unspecified)	-1.95%	-1.31%	-9.42%
COc1cccc(CN2CCCN(Cc3cccc(NC(=O)c4cc5ccccc5s4)c3)CC2)c1	3.41%	4.66%	5.23%
Cc1ccc(C2(C)CN(CCCOc3cccc(-c4ccc(C(=O)NC(C)C)cc4)c3)CCO2)cc1 (stereo unspecified)	0.12%	4.27%	0.85%
O=C(COc1ccccc1)N(Cc1ccc(-c2ccc(CNC3Cc4ccccc4C3)cc2)cc1)C1CCNCC1	2.8%	2.48%	2.61%
CN1CCCN(Cc2ccc(-c3ccc(NC(=O)c4cccc(Cl)c4)cc3)cc2)CC1	0.35%	-1.66%	-0.18%
COc1ccc2c(ccc3c2ncc2c(=O)n(-c4ccccc4)[nH]c23)c1	-1.88%	-1.2%	-0.76%
CCCCN(C)CC#Cc1ccc(-c2ccc3[nH]c(C)c(Br)c(=O)c3c2)cn1	6.4%	7.74%	8.6%

SMILES	inhibition [1]	inhibition [2]	inhibition [3]
CC(C)C[C@@H](NC(=O)NC1CCC(CCN2C3CCC2CC(OC(=O)C(CO)c2ccccc2)C3)CC1)C(O)(c1ccccc1)c1ccccc1 (stereo partly specified)	3.28%	2.19%	0.94%
COc1cc2nc(Nc3ccc(C)cc3)nc(Nc3ccc(C)cc3)c2cc1OC	100%	101%	98.1%
O=C(Nc1ccc(-c2nc3ccccc3[nH]2)cc1)c1ccc(S(=O)(=O)N2CCCCCC2)cc1	1.06%	2.45%	1.91%
Cc1noc(C)c1C(=O)N1CCc2cc3nccc(N4CCN5CCC[C@H]5C4)c3cc21	0.08%	1.27%	-0.53%
O=C(Nc1ccc(Cl)cc1)Nc1ccc(-c2cccc(-c3nc4cc(F)ccc4[nH]3)c2)cc1	2.83%	4.68%	3.09%
CC(=O)Nc1ccc(OCCN(Cc2ccccc2OC(F)(F)F)c2ccc(C(F)(F)F)c(C#N)c2)c(Cl)c1	2.43%	2.88%	4.14%
CC(=O)Nc1cccc(CNCc2ccc(-c3cnc(N4CCCC(c5ccccc5)C4)nc3)cc2)c1 (stereo unspecified)	4.23%	2.57%	2.2%
CCCc1cn2c3c(cc(C(=O)N[C@@H](Cc4ccccc4)[C@H](O)CNC4CCOCC4)cc13)N(C)S(=O)(=O)CC2	0.07%	1.26%	-0.3%
CN1CCCN(Cc2cccc(-c3ccc(NC(=O)c4cccc(C#N)c4)cc3)c2)CC1	28.9%	12.9%	9.31%
COc1cc(CNCCCCCCNCc2cc(OC)c3ccccc3c2OC)c(OC)c2ccccc12	8.25%	11.8%	13.6%
Cc1nc(-c2ccc(-c3ccc(C(=O)Nc4ccc(Cl)c(N5CCN(C)CC5)c4)cc3)c(C)c2)no1	8.11%	7.83%	8.29%
N#Cc1ccc(N2CCN(Cc3ccc(-c4ccc(-c5nc6cc(F)ccc6[nH]5)s4)cc3)CC2)nc1	6.42%	5.07%	4.78%
O=C1CC(C(=O)Nc2cccc(-c3cccc(-c4nc5ccccc5[nH]4)c3)c2)c2ccccc2N1 (stereo unspecified)	7.77%	6.55%	0.51%
CCc1ccc(CN2CCC(NC(=O)c3ccc(-c4ccc(N(C)C)cc4)s3)CC2)cc1	2.04%	1.82%	6.05%
CCCCNCc1cc(Cl)c2ccccc2c1O	7.17%	7.57%	6.58%
CCOC(=O)c1cc(=O)c2ccc(OCC#N)cc2o1	88.5%	82.1%	74.8%
CCC(C)c1ccc(NC(=O)Nc2ccnc3ccccc23)cc1 (stereo unspecified)	2.93%	6.23%	2.25%
CC(O)C1CCCCN1C(=O)c1ccc(-c2ccc(-c3nc4ccccc4[nH]3)s2)cc1 (stereo unspecified)	-1.19%	-3.15%	-1.69%
Cc1cccc2nc(-c3cccc(-c4cccc(NC(=O)Nc5ccc(Cl)cc5)c4)c3)[nH]c12	-3.06%	-0.68%	-1.91%
N#Cc1ccc(NC(=O)Nc2ccc(OC(F)(F)F)cc2)cc1	2.17%	1.59%	-0.05%
Cc1cc2nc(-c3ccc(/C=C/C(=O)NC4CCCCC4)cc3)[nH]c2cc1C	0.61%	1.82%	1.51%
O=S(=O)(Nc1ccc(CCN2CCCCC2CCN2CCCC2)cc1)c1cccc2cccnc12 (stereo unspecified)	1.48%	1.12%	2.15%
Cc1onc(-c2ccccc2)c1-c1nc(NCc2ccccc2Cl)no1	2.36%	2.64%	1.32%
Cc1nc(N)nc(N)c1Oc1cccc(Cl)c1	3.72%	0.81%	0.35%
